Experimental data from PubChem BioAssay (Tox21).
Inconclusive results are not listed. Entries that show only a call come without a potency. A number with no mark means an inactive call. The source made the active and inactive calls. Unless noted, calls come from the whole dose curve; as a rule, active = well fitted curve in the direction sought with a large enough effect in the repeat runs; inconclusive = weak or mixed curves; inactive = no such curve, though single readings can be large; an effect the other way counts as inactive or inconclusive.

How the values were obtained:
[1] = qHTS assay to identify small molecule antagonists of the vitamin D receptor (VDR) signaling pathway - cell viability counter screen (AID 743225); note: nearly all actives have a fitted effect of over 50% in size
How it was run: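 HEK293T VDR-bla; cpd + 1a,25-(OH)2D3 3 nM final, 16 h 37C/5% CO2; B/G FRET substrate 2 h RT; then CellTiter-Glo 30 min RT, luminescence.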

[2] = qHTS assay to identify small molecule agonists of the NFkB signaling pathway (AID 1159509; active = well fitted curve in the direction sought with a large enough effect in the signal ratio in the repeat runs, not every such curve was filed as active; the % refers to the signal ratio; note: series mostly up to about 61 µM)
How it was run: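 NFkB-bla ME-180 cells with a beta-lactamase reporter under an NF-kB response element were plated overnight, treated with compounds in DMSO for 5 hr at 37 C, then loaded with FRET substrate for 1.5 hr at room temperature.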

[3] = qHTS assay to identify small molecule agonists of the NFkB signaling pathway - cell viability counter screen (AID 1159515; calls by dose curve; note: series mostly up to about 61 µM; nearly all actives have a fitted effect of over 55% in size)
How it was run: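 Viability in NFkB-bla ME-180 cells was measured by CellTiter-Glo luminescence, 30 min room temperature, in wells already treated 5 hr with compounds and read for reporter FRET.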

[4] = qHTS assay to identify small molecule agonists of the endoplasmic reticulum stress response signaling pathway (AID 1159516; active = well fitted activation curve with a large enough effect in the signal ratio in the repeat runs, not every such curve was filed as active; the % refers to the signal ratio)
How it was run: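 ER stress element reporter (bla) in HeLa. 1,500 cells/well, overnight attachment; 5 hr compound; 2 hr RT substrate; dual-emission fluorescence.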

[5] = qHTS assay to identify small molecule agonists of the endoplasmic reticulum stress response signaling pathway - cell viability counter screen (AID 1159517; calls by dose curve;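 note: HeLa cells carrying an ER stress response element beta-lactamase reporter; series mostly up to about 61 µM; nearly all actives have a fitted effect of over 50% in size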)
How it was run: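 Cells, HeLa ESRE-bla; density, 1,500/well; dosing, 5 hr at 37 C, 5% CO2; readout, CellTiter-Glo luminescence after 30 min RT.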

[6] = qHTS assay to identify small molecule antagonists of the retinoid-related orphan receptor gamma (ROR-gamma) signaling pathway - cell viability counter screen (AID 1159520); note: nearly all actives have a fitted effect of over 50% in size
How it was run: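 Cytotoxicity was read from cellular ATP (CellTiter-Glo luminescence) after 16 hr at 37 C with 1 uM doxycycline induction. The inducer was added 2 hr after compound transfer to Tet-on ROR gamma CHO cells.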

[7] = target: Nuclear receptor ROR-gamma (Homo sapiens) (UniProt P51449); assay: qHTS assay to identify small molecule antagonists of the retinoid-related orphan receptor gamma (ROR-gamma) signaling pathway (AID 1159521;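 note: CHO cells with doxycycline inducible ROR-gamma driving an RORE luciferase reporter; top concentration of the series differs between compounds; nearly all actives have a fitted effect of over 50% in size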)
How it was run: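 Cells were plated, rested 4 h at 37 C, exposed to compounds for 2 h, then given 1 uM final doxycycline hyclate to induce RORγ expression. After 16 h, ONE-Glo luminescence from the ROR response element reporter was measured.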

[8] = qHTS assay to identify small molecule agonists of the AP-1 signaling pathway - cell viability counter screen (AID 1159525; calls by dose curve; note: nearly all actives have a fitted effect of over 55% in size)
How it was run: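 Luminescent ATP readout (Cell Titer Glo, 30 min RT), normalised to DMSO and tetra n-octyl ammonium bromide controls. Cells were ME-180 AP-1-bla in 0.5% dialyzed FBS Opti-MEM, with a 5 h, 37 °C compound exposure.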

[9] = qHTS assay to identify small molecule agonists of the AP-1 signaling pathway (AID 1159526; calls by dose curve)
[10] = target: Retinoic acid receptor RXR-alpha (Homo sapiens) (UniProt P19793); assay: qHTS assay to identify small molecule agonists of the RXR signaling pathway (AID 1159527; calls by dose curve; note: nearly all actives have a fitted effect of over 35% in size; note: potency is the fitted concentration of half-maximal effect)
Chain of Retinoic acid receptor RXR-alpha (Homo sapiens) (P19793 whole entry, looked up): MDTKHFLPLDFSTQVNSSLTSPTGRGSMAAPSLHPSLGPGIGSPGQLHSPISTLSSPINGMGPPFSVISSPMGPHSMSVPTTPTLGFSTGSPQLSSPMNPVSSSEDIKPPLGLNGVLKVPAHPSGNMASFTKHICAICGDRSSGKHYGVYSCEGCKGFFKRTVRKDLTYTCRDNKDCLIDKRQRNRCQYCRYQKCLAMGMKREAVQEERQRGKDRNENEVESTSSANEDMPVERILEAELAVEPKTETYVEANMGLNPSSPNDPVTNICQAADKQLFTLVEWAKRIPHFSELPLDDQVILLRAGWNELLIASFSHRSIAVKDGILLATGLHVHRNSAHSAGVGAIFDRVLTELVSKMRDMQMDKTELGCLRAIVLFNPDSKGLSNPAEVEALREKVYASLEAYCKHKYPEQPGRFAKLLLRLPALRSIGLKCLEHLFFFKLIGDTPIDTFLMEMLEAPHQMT
How it was run: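 Cells plated at 2,000/well, rested 5 hr at 37 C, pin-dosed with DMSO compound solutions, incubated 16 hr, then loaded with B/G FRET substrate for 2 hr at RT before dual-emission fluorescence reading.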

[11] = qHTS assay to identify small molecule agonists of the RXR signaling pathway - cell viability counter screen (AID 1159529)
How it was run: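 Steps: seed RXR-alpha-UAS-bla HEK 293T cells in assay medium containing 2% charcoal-stripped FBS; incubate 5 hr; add compounds in DMSO; incubate 16 hr at 37 C; after the bla read, add CellTiter-Glo and read luminescence at 30 min.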

[12] = qHTS assay to identify small molecule antagonists of the retinoid acid receptor (RAR) signaling pathway - cell viability counter screen (AID 1159551); note: nearly all actives have a fitted effect of over 35% in size
How it was run: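 Following overnight attachment, C3RL4 reporter cells received DMSO-dissolved compounds and then retinol (1 uM final). Six hours later at 37 C, ATP content was measured by CellTiter-Glo luminescence.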

[13] = qHTS assay to identify small molecule antagonists of the retinoic acid receptor (RAR) signaling pathway (AID 1159552; note: nearly all actives have a fitted effect of over 50% in size; note: potency is the fitted concentration of half-maximal effect)
How it was run: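 Retinol at 1 uM final stimulated RARE-luciferase expression in C3RL4 cells exposed to test compounds for 6 hr at 37 C. Reduced luminescence, read 30 min after detection reagent, indicated pathway antagonism.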

[14] = qHTS assay to identify small molecule agonists of the retinoic acid receptor (RAR) signaling pathway (AID 1159553); note: potency is the fitted concentration of half-maximal effect
How it was run: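 Cell line C3RL4, RARE luciferase reporter. Treatment: compounds in DMSO, 6 hr, 37 C, 5% CO2, after overnight plating. Detection: luminescence, 30 min RT after reagent.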

[15] = qHTS assay to identify small molecule antagonists of the estrogen related receptor (ERR) signaling pathway - cell viability counter screen (AID 1224818);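 note: series mostly up to about 46 µM; viability measured after 17.5 h of compound exposure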
How it was run: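 Here, ERR cells are plated at 2,000 cells per well, allowed 6 h to attach, and treated with compounds in DMSO for 17.5 h at 37 C. CellTiter-Fluor is then added and fluorescence read after 30 min.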

[16] = qHTS assay to identify small molecule antagonists of the estrogen related receptor (ERR) signaling pathway (AID 1224819)
How it was run: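 LOPAC library screened for antagonism as reduced One-Glo luminescence in ERR reporter cells (2,000/well). Compounds were added after 6 h pre-incubation and left 18 h at 37C; reading followed a 30 min room-temperature reagent step.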

[17] = qHTS assay to identify small molecule agonists of the estrogen related receptor (ERR) signaling pathway (AID 1224820)
How it was run: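 ERR reporter cells (NTP line) plated 2,000/well, incubated 6 h at 37 C/5% CO2, then pinned with compounds in DMSO and held 18 h at 37 C. One-Glo added; luminescence read after 30 min at room temperature.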

[18] = test system: estrogen-related receptor alpha (ERRalpha) with PGC-1alpha coactivator, human; assay: qHTS assay to identify small molecule antagonists of the estrogen related receptor signaling pathway with the pleiotropic PPARgamma coactivator (PGC) (AID 1224821; calls by dose curve)
How it was run: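 Cells engineered for PGC/ERR signalling (line from NTP) were plated 6 h at 37 C/5% CO2, then exposed to DMSO-dissolved compound for 18 h at 37 C. Luciferase activity was read by One-Glo luminescence after 30 min at room temperature.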

[19] = qHTS assay to identify small molecule antagonists of the estrogen related receptor signaling pathway with the pleiotropic PPARgamma coactivator (PGC) cell viability counter screen (AID 1224822;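 note: series mostly up to about 46 µM; viability read after 17.5 h compound exposure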)
How it was run: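 qHTS format, DMSO compound stocks pin-transferred onto PGC/ERR cells 6 h after plating; 17.5 h exposure at 37 C, then CellTiter-Fluor fluorescence.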

[20] = qHTS assay to identify small molecule agonists of the estrogen related receptor signaling pathway with the pleiotropic PPARgamma coactivator (PGC) (AID 1224823)
How it was run: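 PGC/ERR reporter cells were seeded, rested 6 h at 37 C/5% CO2, then exposed to compounds in DMSO by pin transfer for 18 h at 37 C. Luciferase activity was read as luminescence after One-Glo reagent and 30 min at room temperature.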

Structure (SMILES)	Potency [1]	outcome [2]	outcome [3]	outcome [4]	Potency [5]	Potency [6]	Potency [7]	Potency [8]	outcome [9]	Potency [10]	Potency [11]	Potency [12]	Potency [13]	Potency [14]	outcome [15]	outcome [16]	outcome [17]	outcome [18]	outcome [19]	outcome [20]
N#CC(Br)(Br)C(N)=O	inactive	inactive	inactive	inactive	inactive	inactive	inactive	inactive	inactive	1.55 µM (active)	inactive	inactive	4.86 µM (active)	inactive						
CC(C)(C)NC[C@H](O)c1ccc(O)cc1Cl	inactive	inactive	inactive	inactive	inactive	inactive	inactive	inactive	inactive	inactive	inactive	inactive	inactive	inactive						
CNC(=O)O/N=C(/CSC)C(C)(C)C	inactive	inactive	inactive	inactive	inactive	inactive	inactive	inactive	inactive	inactive	inactive	inactive	inactive	inactive						
COC1=CC(=O)O[C@@H](/C=C/c2ccccc2)C1	inactive	inactive	inactive	inactive	inactive	inactive	inactive	inactive	inactive	inactive	inactive	inactive	inactive	24.7 µM (active)						
CCCN1CCC[C@@H]2Cc3nc(N)ncc3C[C@H]21	inactive	inactive	inactive	inactive	inactive	inactive	inactive	inactive	inactive	inactive	inactive	inactive	inactive		inactive	inactive	inactive	inactive	inactive	inactive
CN(C)C1CCCCC1	inactive	inactive	inactive	inactive	inactive	inactive	inactive	inactive	inactive	inactive	inactive	inactive	inactive	inactive						
NNC(N)=O	inactive	inactive	inactive	inactive	inactive	inactive	inactive	inactive	inactive	inactive	inactive	inactive	inactive		inactive				inactive	
ClCCN1CCCC1	inactive	inactive	inactive	inactive	inactive	inactive	inactive	inactive	inactive	inactive	inactive	inactive	inactive	inactive						
CC(C)[C@]12CC(=O)[C@H](C)[C@H]1C2	inactive	inactive	inactive	inactive	inactive	inactive	inactive	inactive	inactive	inactive	inactive	inactive	inactive							
CCC1(c2ccccc2)C(=O)N(COC)C(=O)N(COC)C1=O	inactive	inactive	inactive	inactive	inactive	inactive	inactive	inactive	inactive	inactive	inactive	inactive	inactive	inactive						
